Each structure is given as a SMILES string. Screen size: about 130,000 compounds; about 1,200 (0.92%) were called active. The sample holds actives, similar compounds and a random draw of the others, so the mix is not that of the screen.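 Rule for the calls: active = inhibition above the mean plus 3 SD, with well images judged a real hit on visual review (cut at about 60% in these data, passing the limit was not always enough); inconclusive = inhibition over the cutoff but images rejected on review; inactive = inhibition not above the cutoff.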

Broadly, the inhibition is the relative decrease from the control value, in per cent.

The nature of this experiment: insulin gene promoter suppression in islet cells – imaging, TRM-6 cells (human fetal islet line), eGFP reporter, cell count, primary screen (AID 1273;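 for normalized cell count: cells exposed to compound for 48 h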). The following applies: at 2 µM, reporter expression induced with tamoxifen; inhibition: stronger effect = higher value; normalized cell count: measured here: cell count, toxicity.
On to `Cc1onc(-c2ccccc2)c1C(=O)N1CCOCC1`, for which the inhibition is -90% (inactive) and the normalized cell count turned out to be 78.8%.
For `Cc1nc2ccccc2cc1O`, in that order: 67.9% (active) and 57.9%.
As for `COCn1c(COc2ccccc2)nc2ccccc21`, the inhibition is 30% (inactive) and the normalized cell count was found to be 132%.
As for `C=C(Br)Cn1c(CCCC)nc2ccccc21`, the inhibition was 85.7% (active) and the normalized cell count is 72.7%.
As for `COc1ccc(N2CCN(C3CC(=O)N(c4ccc5c(c4)OCCO5)C3=O)CC2)cc1` (configuration not stated), the inhibition was 91.7% (active) and the normalized cell count was determined as 78.3%.
For `O=C(O)Cc1ccc(NCc2ccccc2Cl)cc1`, in that order: 0% (inactive) and 111%.
In the case of `Cc1cccc(N(C(=O)c2ccc(CN3CCOCC3)o2)C(C(=O)NC2CCCCC2)c2ccc(F)cc2)c1` (configuration not stated), the inhibition is 87.5% (active) and the normalized cell count is 98.6%.
Regarding `Cc1ccc(Nc2nnc(SCc3ccccc3)s2)cc1`, the inhibition is 100% (active) and the normalized cell count was determined as 9.38%.
As for `CCCN(C(=O)CSc1nnnn1C)c1c(N)n(Cc2ccccc2)c(=O)[nH]c1=O`, the inhibition is -90.9% (inactive) and the normalized cell count was 30.3%.
Consider `CCn1c(SCc2ccccc2)nc2c(c1=O)SCC2`, for which the inhibition was 48.6% (inactive) and the normalized cell count was 108%.
For `CCOC(=O)c1ccccc1NC(=O)CSc1nc2ccccc2c(=O)[nH]1`, in that order: -83.3% (inactive) and 180%.
For the compound `CC1Cc2ccccc2N1S(=O)(=O)c1c(N)n(C)c(=O)n(C)c1=O` (configuration not stated), the inhibition was -66.7% (inactive) and the normalized cell count stood at 73.2%.
For the compound `COCCNC(=S)N1CCC(NC(=O)C23CC4CC(CC(C4)C2)C3)CC1`, the inhibition was 21.4% (inactive) and the normalized cell count stood at 106%.
As for `CN(C)c1ccc(/C=N\S(=O)(=O)c2ccccc2)cc1`, the inhibition is -39.5% (inactive) and the normalized cell count was 46.9%.
For `O=C(CSc1nnnn1-c1ccc2c(c1)CCC2)Nc1ccc2c(c1)OCCO2`, in that order: 28.6% (inactive) and 88.2%.
For `COc1ccc([N+](=O)[O-])cc1NC(=O)COC(=O)/C=C/c1ccco1`, in that order: -14.3% (inactive) and 128%.
With `Cc1cccc(NC(=O)COc2ccccc2C)n1`, the inhibition is -406% (inactive) and the normalized cell count is 56.6%.
With `Cc1ccc(OC(=O)CCC(=O)Nc2ccc(Br)cc2)cc1`, the inhibition is -66.7% (inactive) and the normalized cell count came to 102%.
As to `O=C(C1CCCO1)N1CCN(C(=S)NC2CC2)CC1` (configuration not stated), the inhibition was -29.4% (inactive) and the normalized cell count came to 80.6%.
As to `CCOC(=O)Cc1ncccc1C(=O)Nc1ccc(OC(F)(F)F)cc1`, the inhibition was 0% (inactive) and the normalized cell count amounted to 62.2%.
For `O=c1c([N+](=O)[O-])cc(C(F)(F)F)cn1Cc1cccc(Cl)c1`, in that order: -10.7% (inactive) and 66.7%.
Regarding `C/C(=C\C(=O)c1ccccc1)Nc1cccc(O)c1`, the inhibition was -33.3% (inactive) and the normalized cell count stood at 193%.
For `Cn1cc([N+](=O)[O-])c(C(=O)Nc2cnn(Cc3ccc(F)cc3)c2)n1`, the inhibition was 69.2% (active) and the normalized cell count turned out to be 112%.
Regarding `CC(Sc1nnnn1C)C(=O)NC(=O)NC1CCCCC1` (configuration not stated), the inhibition is 36.4% (inactive) and the normalized cell count worked out at 91.5%.
For `CCc1ccc(/C=C2\SC(N3CCOCC3)=NC2=O)cc1`, in that order: 16.7% (inactive) and 199%.
Consider `Cc1ccccc1NC(=O)c1nn(-c2ccc(F)c(F)c2)ccc1=O`, for which the inhibition was 25% (inactive) and the normalized cell count came out at 93.8%.
For `Cn1c(N)c(C(=O)COC(=O)c2cnc(Cl)c(Cl)c2)c(=O)n(C)c1=O`, in that order: -42.9% (inactive) and 106%.
For `CCOC(=O)c1nnn(-c2nonc2-n2cccc2)c1CN1CCOCC1`, in that order: 13.9% (inactive) and 62.1%.
Turning to `Cc1nnsc1C(=O)N/N=C/c1cccc(C(F)(F)F)c1`, the inhibition is -86.7% (inactive) and the normalized cell count was 39.6%.
In the case of `Cc1ccccc1NC(=O)Cn1c(=O)n(CC2CCCO2)c(=O)c2ccccc21` (configuration not stated), the inhibition was 13.3% (inactive) and the normalized cell count was found to be 106%.
As for `Cc1ccc(S(=O)(=O)NC(=O)COc2ccccc2C)cc1`, the inhibition was 81.2% (active) and the normalized cell count is 150%.
In the case of `COc1ccc(OC)c(NC(=O)CCN2CCC(C)CC2)c1`, the inhibition is 34.2% (inactive) and the normalized cell count stood at 86.9%.
`C=CCC1(CC=C)CCCN1C(=O)CC1C(=O)NCCN1Cc1ccccc1OC` (configuration not stated): the inhibition was 20% (inactive) and the normalized cell count turned out to be 91.1%.
`Cc1cccc(Cn2c(N3CCN(c4ccccc4)CC3)nc3c2c(=O)n(C)c(=O)n3C)c1`: the inhibition was -28.1% (inactive) and the normalized cell count amounted to 82.7%.
Regarding `COc1cc(C(=O)NCc2ccc(-n3cccc3)cc2)cc(OC)c1OC`, the inhibition is 46.1% (inactive) and the normalized cell count was 69%.
Regarding `COc1cccc2cc(S(=O)(=O)c3ccc(C)cc3)/c(=N/NS(=O)(=O)c3ccc(C)cc3)oc12`, the inhibition is 27.3% (inactive) and the normalized cell count was determined as 139%.
For `COc1ccc(NC(=O)CSc2nnc(-c3cccs3)n2Cc2ccco2)cc1OC`, the inhibition was 72.7% (active) and the normalized cell count was 109%.
Turning to `CCSc1nnc(NC(=O)c2ccc(C)cc2)s1`, the inhibition was -38.7% (inactive) and the normalized cell count is 45.1%.
Consider `O=C(CCN1C(=O)c2ccccc2C1=O)NCCCn1ccnc1`, for which the inhibition was -16.7% (inactive) and the normalized cell count was 84.2%.
`CC(OC(=O)CCc1nc(=O)c2ccccc2n1C)C(=O)NCc1ccc2c(c1)OCO2` (configuration not stated): the inhibition is -58.8% (inactive) and the normalized cell count was determined as 141%.
Turning to `CN(C)C=NC(=O)c1cccn1-c1ncc(C(F)(F)F)cc1Cl`, the inhibition is 31.2% (inactive) and the normalized cell count is 84.7%.
With `COc1ccc(N2C(=O)/C(=C\c3ccco3)N=C2SCC(N)=O)cc1Cl`, the inhibition was 91.7% (active) and the normalized cell count was found to be 75.5%.
For `C/C(=N\NC(=O)C(N)=O)c1ccc2c(c1)OCCO2`, in that order: -41.2% (inactive) and 156%.
Consider `COc1cccc(NC(=O)c2ccc(Cn3cc([N+](=O)[O-])cn3)o2)c1`, for which the inhibition was -11.1% (inactive) and the normalized cell count was found to be 79.5%.
On to `COc1ccc(S(=O)(=O)Nc2c(C)n(C)n(-c3ccccc3)c2=O)cc1`, for which the inhibition is 22.7% (inactive) and the normalized cell count is 104%.
For `Cc1onc(C(=O)NN)c1C(=O)N1CCN(C(c2ccccc2)c2ccccc2)CC1`, in that order: 81.8% (active) and 29.3%.
With `C=CCNC(=O)COC(=O)CNC(=O)c1cc(Cl)cc([N+](=O)[O-])c1`, the inhibition is 83.3% (active) and the normalized cell count amounted to 37%.
For `Cc1nc([N+](=O)[O-])c(NCCCO)n1Cc1ccccc1`, in that order: 50% (inactive) and 125%.
Turning to `CN(C)/C=C(/C(=O)c1ccccc1Cl)S(C)(=O)=O`, the inhibition was 75% (active) and the normalized cell count came out at 84.2%.
With `Cc1nn2c3cc(N4CCOCC4)ccc3nc2c2ccccc12`, the inhibition is -63.5% (inactive) and the normalized cell count was 79.7%.
With `O=C(Nc1nnc(SCc2ccccc2)s1)c1ccco1`, the inhibition is 0% (inactive) and the normalized cell count came out at 86.4%.
For `COc1cccc(N2CCN(C3CC(=O)N(c4ccc(Cl)cc4)C3=O)CC2)c1` (configuration not stated), in that order: 30.8% (inactive) and 118%.
As for `COC(=O)Cn1c(=NC(=O)c2cc(OC)c(OC)c(OC)c2)sc2cc(OC)ccc21`, the inhibition is -14.3% (inactive) and the normalized cell count was determined as 101%.
For `CSCC(NS(=O)(=O)c1ccc(C)cc1)C(=O)O` (configuration not stated), the inhibition is -387% (inactive) and the normalized cell count stood at 83.3%.
Consider `COC(=O)c1cc(C)sc1NC(=O)CC1Nc2ccccc2NC1=O` (configuration not stated), for which the inhibition is 40.5% (inactive) and the normalized cell count was determined as 145%.
Turning to `N/C(=N\OC(=O)/C=C/c1ccccc1)c1ccc(Br)cc1`, the inhibition was 14.3% (inactive) and the normalized cell count was found to be 133%.

The values above are taken from PubChem BioAssay AID1273 (Columbia University Molecular Screening Center, 2008).
